# Laboratory results published in PubChem BioAssay AID493036 (Sanford-Burnham Center for Chemical Genomics, 2011).
# Screen size: about 330,000 compounds; about 560 (0.17%) were called active.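 How the source made its calls: active means activation at or above 40% of the spot to cytoplasm intensity ratio, with at least 20 cells analyzed; inconclusive means wells under 20 cells, flagged as cytotoxic or low count; inactive means the rest.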 This excerpt belongs to a sample that is enriched for actives.
# Key:
# [1] = agonists of human NTR1, primary screen, imaging, U2OS cells, beta-arrestin-GFP, high content (AID 493036); settings: NTR1-U2OS beta-arrestin-GFP spot imaging, agonist mode; measured here: cell count, cytotoxicity flag; at 20 µM;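 on activation: 0% = DMSO without peptide and 100% = 100 nM NTR1 peptide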
# [2] = target: Neurotensin receptor type 1 (Homo sapiens) (UniProt P30989); test: as above; settings: NTR1-U2OS beta-arrestin-GFP spot imaging, agonist mode; at 20 µM; stronger effect = higher value
# Chain of Neurotensin receptor type 1 (Homo sapiens) (P30989 whole entry, looked up): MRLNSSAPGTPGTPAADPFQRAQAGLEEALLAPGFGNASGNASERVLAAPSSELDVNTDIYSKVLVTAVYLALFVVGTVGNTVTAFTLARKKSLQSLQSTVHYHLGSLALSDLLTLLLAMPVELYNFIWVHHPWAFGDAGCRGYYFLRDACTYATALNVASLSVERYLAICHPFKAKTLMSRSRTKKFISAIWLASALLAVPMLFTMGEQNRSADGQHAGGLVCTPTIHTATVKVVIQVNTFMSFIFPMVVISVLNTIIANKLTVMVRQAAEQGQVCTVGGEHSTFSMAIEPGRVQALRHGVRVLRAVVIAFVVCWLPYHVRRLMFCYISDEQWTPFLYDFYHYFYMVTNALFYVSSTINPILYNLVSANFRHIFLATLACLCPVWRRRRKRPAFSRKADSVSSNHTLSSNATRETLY
Compound,cell count [1] [cells],activation [2]
CC(Oc1ccccc1)C(=O)Nc1oc(-c2ccco2)c(-c2ccco2)c1C#N (centres undefined),69,-1.6% (inactive)
CCCCNc1c(-c2cccc(Sc3ccc(OC)cc3)c2)nc2ccccn12,60,42.5% (active)
CCn1cc(/C=C(\NC(=O)c2ccc(C)cc2)C(=O)NCCN2CCOCC2)c2ccccc21,75,1.6% (inactive)
Cn1c(-c2ccc(C(=O)c3ccccc3)s2)nc2ccccc21,111,-1.6% (inactive)
Cc1ccc(N2C(=O)C(NC(=O)c3c(F)cccc3F)(C(F)(F)F)C3=C2CC(C)(C)CC3=O)cc1 (centres undefined),69,4% (inactive)
Cc1c(NC(=O)CCC2CCCCC2)cc(C(=O)N2CCOCC2)cc1[N+](=O)[O-],61,1.4% (inactive)
C=CCNc1nc(N)c([N+](=O)[O-])c(NC2CCCCC2)n1,87,5.1% (inactive)
CC1(C)Cc2ccccc2-c2[nH]c(=S)[nH]c(=O)c21,53,0.3% (inactive)
CC(=O)N[C@H]1[C@H]([C@H](O)[C@H](O)CO)OC(C(=O)O)=C[C@@H]1O,69,1.8% (inactive)
FC(F)(F)c1cccc(-c2nc(COc3ccc(Cl)cc3Cl)no2)c1,40,-2% (inactive)
O=C(O)C1CCN(C(=O)OCc2ccccc2)CC1,88,-0.7% (inactive)
COc1ccnc(Oc2ccccc2)n1,45,3% (inactive)
Cc1cc(C)cc(N(CC(=O)N2CC=C(c3ccccc3)CC2)S(=O)(=O)c2c(C)noc2C)c1,52,3.3% (inactive)
CCOC(=O)c1cnc(SCC(=O)Nc2ccccc2C(=O)OC)nc1N,88,-1.8% (inactive)
N#CC1(NC(=O)COc2ccc3oc4ccccc4c3c2)CCCCC1,33,0.8% (inactive)
COc1ccc(CC(NC(C)=O)C(=O)N2CCN(C(=O)Nc3cccc(Cl)c3)CC2)cc1OC (centres undefined),63,-0.5% (inactive)
CC(C)C(C)(C#N)NC(=O)CSc1nc2scc(-c3ccccc3)c2c(=O)[nH]1 (centres undefined),65,6.5% (inactive)
O=C(/C(=C/c1cccc(Cl)c1)c1nc2ccccc2[nH]1)c1ccccc1,59,40.5% (active)
CN1CCN(c2nc(Nc3ccc(O)cc3)nc3ccccc23)CC1,47,0.5% (inactive)
O=C(Nc1ccc2c(c1)CCC2)c1ccc(Br)s1,65,4.4% (inactive)
CCOc1ccccc1NC(=O)Cn1nnc(C(=O)NCc2cccs2)c1N,61,1.8% (inactive)
NS(=O)(=O)c1ccc(CCNC(=O)c2ccc([N+](=O)[O-])cc2[N+](=O)[O-])cc1,46,-0.2% (inactive)
Oc1ccc(-c2nnc(Nc3ccccc3)c3ccccc23)cc1,62,-0.2% (inactive)
O=C(CCc1ccc(S(=O)(=O)N2CCOCC2)cc1)Nc1ccc2ccccc2c1,90,1.8% (inactive)
CCOC(=O)/C(C#N)=C/c1ccc(OCC(=O)Nc2ccccc2)c(OC)c1,80,-4.5% (inactive)
CC(C)Nc1nnc(SCC(=O)/C=C2\N(C)c3ccccc3C2(C)C)s1,54,0% (inactive)

Compound,cell count [1] [cells],activation [2]
CC(=O)N1c2ccc(S(=O)(=O)N3CCC(C(=O)NC4CCCCC4C)CC3)cc2CC1C (centres undefined),45,2.5% (inactive)
O=C1CCC(CCC(=O)N2CCCC(C(=O)c3ccc(Cl)cc3)C2)=NN1 (centres undefined),70,-0.5% (inactive)
CSc1ccc(CNCCN2CCOCC2)cc1,55,-2.1% (inactive)
CCCCN1C(=O)c2ccc(C(=O)Nc3ccc(S(=O)(=O)N(C)C)cc3)cc2C1=O,77,3.1% (inactive)
CCOC(=O)Cn1c(=O)n(Cc2ccc(OC)cc2)c(=O)c2cccnc21,62,-0.6% (inactive)
N#CCSc1nc2c(c(=O)n1Cc1ccccc1)C1(CCCC1)Cc1ccccc1-2,47,3.2% (inactive)
CCOC(=O)c1c(CN2CCOCC2)n(-c2ccccc2)c2ccc(O)cc12,70,2.7% (inactive)
C=CCOc1ccc(/C=C2/C(=O)ON=C2C)cc1OCC,89,2.1% (inactive)
O=C(N/N=C/c1c(Cl)[nH]c2ccccc12)c1sc2ccccc2c1Cl,73,41.9% (active)
Cc1ccccc1OCc1nnc(SCC(=O)N2c3ccccc3Sc3ccc(Cl)cc32)o1,65,4.7% (inactive)
O=c1oc2ccccc2cc1-c1cn(-c2ccccc2)c(=S)[nH]1,47,6.1% (inactive)
CCCCCCSc1ccc(-c2nc3ccc(Cl)cn3c2NCc2ccccc2)cc1,65,-1.8% (inactive)
CCOc1ccccc1NC(=O)NC1CCCCCCC1,52,-0.7% (inactive)
Cc1cccc(-n2c(=O)c3c(C)c(C)sc3n(CC(N)=O)c2=O)c1,70,0.5% (inactive)
COC(=O)C1=C(NC(=O)C(C)(C)C)CCS1,55,-0.2% (inactive)
Clc1cccc(Cl)c1Cn1nnc(-c2cccs2)n1,79,4.8% (inactive)
Cc1coc(C)c1C(=O)CC1(O)C(=O)N(C)c2ccc(Cl)cc21 (centres undefined),91,-1% (inactive)
O=C(O)c1cccc(NC(=O)c2cc(-c3cccc(Cl)c3)nc3ccccc23)c1,44,1.2% (inactive)
CC1(C(=O)N/N=C/c2cc3c(cc2Br)OCO3)CC1(Br)Br (centres undefined),71,5.3% (inactive)
CC(=O)c1ccc(N2Cc3ccccc3C2)cc1,66,0.5% (inactive)
COc1cccc(/C=N/Nc2cc(C)nc(-c3ccccc3O)n2)c1O,51,46.3% (active)
Cc1ccccc1C(=O)N1CCC(C(=O)Oc2ccc(C#N)cc2)CC1,77,0.9% (inactive)
O=C(N/N=C/c1ccccn1)c1cccc(NC(=O)c2ccc(Cl)cc2)c1,56,2.8% (inactive)
O=C(c1cc(Cl)cc(Cl)c1)N1CCC(=O)N(C(COCc2ccccc2)Cc2ccccc2)CC1 (centres undefined),76,8.8% (inactive)
[O-][n+]1onc2c1CCc1[nH]c(-c3ccccc3)nc1-2,66,-0.8% (inactive)
O=C(NCc1ccco1)c1cnn2c(C(F)(F)F)cc(-c3ccco3)nc12,40,8.2% (inactive)
